Values joined by “and” are separate entries in the source; they are usually repeats but may differ in a detail not shown here. Equal entries are not always repeated. Screen size: about 5,500 compounds; about 2,000 (36%) were called active. Roughly 18% stayed inconclusive and do not appear here. Cut-off read from the data, not from the text of the source: active = normalized growth mostly below about 0.91 (no sharp cut-off); inconclusive = no clear call, values can overlap the other calls; inactive = mostly above about 0.92. Some of the results follow.
Assay: chemical genetic growth profiling, strain panel (AID 1159580);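 note: tested at 20 µM; growth read once vehicle control cultures reached saturation at 30 °C; 1 = growth at the plate median or of vehicle wells; lower values mean less growth of the strain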
Settings: S. cerevisiae deletion strains, growth OD

Measured: normalized growth

CC1(C)O[C@@H]2CC3C4C[C@H](F)C5=CC(=O)CC[C@]5(C)C4[C@@H](O)C[C@]3(C)[C@]2(C(=O)CO)O1 (stereo partly specified)
inactive: locus YAL013W, strain DEP1, active compounds read low 1.02 | locus YAL021C, strain ccr4, active compounds read low 0.971 | locus YAL026C, strain drs2, active compounds read low 1.01 | locus YAL030W, strain snc1, active compounds read low 1.01 | locus YBL061C, strain skt5, active compounds read low 1.01 | locus YBR009C, strain hhf1, active compounds read low 1 | locus YBR021W, strain FUR4, active compounds read low 1.02 | locus YBR023C, strain chs3, active compounds read low 1 | locus YBR171W, strain sec66, active compounds read low 1.01 | locus YBR229C, strain ROT2, active compounds read low 1.01 | locus YBR231C, strain swc5, active compounds read low 1 | locus YBR279W, strain paf1, active compounds read low 0.994 | locus YCL011C, strain gbp2, active compounds read low 1 | locus YCL016C, strain dcc1, active compounds read low 0.992 | locus YCL029C, strain bik1, active compounds read low 1.01 | locus YCL069W, strain vba3, active compounds read low 1 | locus YCR088W, strain abp1, active compounds read low 1.01 | locus YDL005C, strain med2, active compounds read low 1.03 | locus YDL035C, strain GPR1, active compounds read low 1.01 | locus YDL040C, strain nat1, active compounds read low 1.01 | locus YDL074C, strain BRE1, active compounds read low 1.04 | locus YDL101C, strain DUN1, active compounds read low 1.02 | locus YDL134C, strain PPH21, active compounds read low 1.01 | locus YDL185W, strain tfp1, active compounds read low 1.01 | locus YDL192W, strain arf1, active compounds read low 1.01 | locus YDR001C, strain nth1, active compounds read low 1 | locus YDR069C, strain doa4, active compounds read low 1.01 | locus YDR101C, strain arx1, active compounds read low 0.998 | locus YDR137W, strain rgp1, active compounds read low 0.995 | locus YDR150W, strain NUM1, active compounds read low 1.03 | locus YDR159W, strain sac3, active compounds read low 0.939 | locus YDR162C, strain NBP2, active compounds read low 1.03 | locus YDR195W, strain ref2 0.991 | locus YDR297W, strain sur2, active compounds read low 1.01 | locus YDR318W, strain mcm21, active compounds read low 0.999 | locus YDR334W, strain swr1, active compounds read low 1.01 | locus YDR335W, strain msn5, active compounds read low 1 | locus YDR388W, active compounds read low 1.01 | locus YDR392W, strain spt3, active compounds read low 0.931 | locus YDR502C, strain sam2, active compounds read low 1 | locus YEL003W, strain gim4, active compounds read low 0.999 | locus YEL037C, strain rad23, active compounds read low 1.01 | locus YEL061C, strain CIN8 (second series), active compounds read low 1.01 | locus YEL061C, strain CIN8, active compounds read low 1.01 | locus YER015W, strain faa2, active compounds read low 1.01 | locus YER016W, strain bim1, active compounds read low 1 | locus YER110C, active compounds read low 0.998 | locus YER111C, strain swi4, active compounds read low 1 | locus YER155C, strain BEM2 (second series), active compounds read low 1.03 | locus YER155C, strain BEM2, active compounds read low 1 | locus YER167W, strain BCK2, active compounds read low 1.01 | locus YFR010W, strain ubp6, active compounds read low 1.01 | locus YGL078C, strain dbp3, active compounds read low 0.995 | locus YGL086W, strain mad1, active compounds read low 1 | locus YGL167C, strain pmr1, active compounds read low 0.996 | locus YGL173C, strain kem1, active compounds read low 1.02 | locus YGL227W, strain vid30, active compounds read low 1 | locus YGL240W, strain doc1, active compounds read low 1 | locus YGL248W, strain PDE1, active compounds read low 1.01 | locus YGL253W, strain hxk2, active compounds read low 1 | locus YGR078C, strain PAC10, active compounds read low 1.02 | locus YGR135W, strain pre9, active compounds read low 1 | locus YGR229C, strain SMI1, active compounds read low 1.02 | locus YGR252W, strain gcn5, active compounds read low 0.983 | locus YHR013C, strain ard1, active compounds read low 0.994 | locus YHR027C, strain rpn1, active compounds read low 1.02 | locus YHR030C, strain SLT2, active compounds read low 1 and 1.02 | locus YHR079C, strain IRE1 (second series), active compounds read low 0.999 | locus YHR079C, strain IRE1, active compounds read low 1.03 | locus YHR094C, strain hxt1, active compounds read low 1.01 | locus YHR129C, strain ARP1, active compounds read low 1.01 | locus YHR142W, strain chs7, active compounds read low 1 | locus YHR200W, strain rpn10, active compounds read low 1.01 | locus YIL066C, strain RNR3, active compounds read low 1 | locus YIL073C, strain SPO22, active compounds read low 1.01 | locus YIL125W, strain kgd1, active compounds read low 0.995 | locus YIR030C, strain dcg1, active compounds read low 1.01 | locus YJL092W, strain hpr5, active compounds read low 1.02 | locus YJL095W, strain BCK1 (second series), active compounds read low 1.01 | locus YJL095W, strain BCK1, active compounds read low 0.999 and 1.02 | locus YJL115W, strain asf1, active compounds read low 1.01 | locus YJL129C, strain trk1, active compounds read low 1.02 | locus YJL134W, strain LCB3, active compounds read low 1.01 | locus YJL154C, strain vps35, active compounds read low 1.01 | locus YJL164C, strain tpk1, active compounds read low 0.982 | locus YJL166W, strain qcr8, active compounds read low 1.01 | locus YJL168C, strain set2, active compounds read low 1.01 | locus YJL187C, strain SWE1 (second series), active compounds read low 1.01 | locus YJL187C, strain SWE1, active compounds read low 1.01 | locus YJR043C, strain POL32, active compounds read low 0.994 | locus YJR066W, strain TOR1, active compounds read low 0.957
